# Inconclusive results are not listed. Where a call stands in place of a potency, no number is given. Values without a mark were called inactive. Active and inactive are the calls of the source. Unless noted, calls come from the whole dose curve; as a rule, active = well fitted curve in the direction sought with a large enough effect in the repeat runs; inconclusive = weak or mixed curves; inactive = no such curve, though single readings can be large; an effect the other way counts as inactive or inconclusive.
# Experiments:
# [1] = target: Peroxisome proliferator-activated receptor delta (Homo sapiens) (UniProt Q03181); assay: qHTS assay to identify small molecule agonists of the peroxisome proliferator-activated receptor delta (PPARd) signaling pathway (AID 743212; calls by dose curve)
# Chain of Peroxisome proliferator-activated receptor delta (Homo sapiens) (Q03181 whole entry, looked up): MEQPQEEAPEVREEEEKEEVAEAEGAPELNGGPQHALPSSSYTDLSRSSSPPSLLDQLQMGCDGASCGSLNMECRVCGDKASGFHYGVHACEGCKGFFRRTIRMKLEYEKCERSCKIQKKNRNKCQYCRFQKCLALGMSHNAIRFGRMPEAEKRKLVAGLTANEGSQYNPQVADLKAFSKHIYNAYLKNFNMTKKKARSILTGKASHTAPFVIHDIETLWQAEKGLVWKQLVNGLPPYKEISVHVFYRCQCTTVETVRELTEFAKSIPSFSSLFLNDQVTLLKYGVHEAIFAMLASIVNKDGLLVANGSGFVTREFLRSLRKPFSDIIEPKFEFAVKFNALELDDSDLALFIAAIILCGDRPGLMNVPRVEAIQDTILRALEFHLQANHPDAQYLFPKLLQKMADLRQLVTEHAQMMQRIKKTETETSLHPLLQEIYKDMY
# Summary of the method: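 Cells expressing a UAS-driven beta-lactamase reporter (PPARd-bla HEK293H) were given test compounds after a 5 h settle and kept at 37 C. Reporter activity was then measured as FRET fluorescence using LiveBLAzer B/G substrate.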
# [2] = target: Bile acid receptor (Homo sapiens) (UniProt Q96RI1); assay: qHTS assay to identify small molecule agonists of the farnesoid-X-receptor (FXR) signaling pathway (AID 743220; active = well fitted activation curve with a large enough effect in the signal ratio in the repeat runs, not every such curve was filed as active; the % refers to the signal ratio)
# Chain of Bile acid receptor (Homo sapiens) (Q96RI1 whole entry, looked up): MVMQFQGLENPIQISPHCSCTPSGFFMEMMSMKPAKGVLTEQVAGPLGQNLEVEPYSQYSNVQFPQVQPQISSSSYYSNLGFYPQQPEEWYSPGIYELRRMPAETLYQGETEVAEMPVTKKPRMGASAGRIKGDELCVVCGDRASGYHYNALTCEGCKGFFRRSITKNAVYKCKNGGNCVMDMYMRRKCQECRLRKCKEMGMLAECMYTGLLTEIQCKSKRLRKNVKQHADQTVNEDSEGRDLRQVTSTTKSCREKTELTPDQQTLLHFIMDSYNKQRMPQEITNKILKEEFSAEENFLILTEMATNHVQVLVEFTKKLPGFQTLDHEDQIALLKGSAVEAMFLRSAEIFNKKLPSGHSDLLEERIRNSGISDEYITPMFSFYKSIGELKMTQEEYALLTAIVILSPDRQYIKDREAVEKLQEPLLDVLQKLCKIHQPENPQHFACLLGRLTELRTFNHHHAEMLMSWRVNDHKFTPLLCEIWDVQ
# Summary of the method: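 FXR-UAS-bla HEK 293T cells carrying a UAS-driven beta-lactamase reporter were plated for 5 h at 37C/5% CO2, then exposed to DMSO-dissolved Tox21 10K compounds for 16 h at 37C. A LiveBLAzer B/G FRET substrate was loaded for 2 h at room temperature before fluorescence reading.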
# [3] = qHTS assay to identify small molecule antagonists of the farnesoid-X-receptor (FXR) signaling pathway - cell viability counter screen (AID 743221; active = well fitted cell-killing curve with a large enough effect in the repeat runs, not every such curve was filed as active; note: nearly all actives have a fitted effect of over 50% in size; note: potency is the fitted concentration of half-maximal effect)
# Summary of the method: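 After a 5 h settling period, FXR-bla HEK 293T cells receive compound and chenodeoxycholic acid (50 uM final) and incubate 16 h at 37 C; CellTiter-Glo luminescence, read after 30 min at room temperature, reports cell viability.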
# [4] = qHTS assay to identify small molecule agonists of the vitamin D receptor (VDR) signaling pathway - cell viability counter screen (AID 743224); note: nearly all actives have a fitted effect of over 50% in size; note: potency is the fitted concentration of half-maximal effect; for activity change, negative = cytotoxicity: series mostly up to about 63 µM
# Summary of the method: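 CellTiter-Glo viability readout on VDR-bla cells, measured after 16 h of compound treatment at 37C in the same wells.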
# [5] = qHTS assay to identify small molecule agonists of the endoplasmic reticulum stress response signaling pathway (AID 1159516; active = well fitted activation curve with a large enough effect in the signal ratio in the repeat runs, not every such curve was filed as active; the % refers to the signal ratio)
# Summary of the method: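 Fluorescence at 460 and 530 nm (405 nm excitation) reports beta-lactamase from an ER stress response element in HeLa cells treated 5 hr at 37 C.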
# [6] = qHTS assay to identify small molecule antagonists of the retinoid-related orphan receptor gamma (ROR-gamma) signaling pathway - cell viability counter screen (AID 1159520); note: nearly all actives have a fitted effect of over 50% in size
# Summary of the method: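 Tet-on ROR gamma CHO cells (1,000/well) were plated 4 hr, given compounds in DMSO for 2 hr at 37 C, then induced with 1 uM final doxycycline for 16 hr. Viability was read as ATP by CellTiter-Glo luminescence after 30 min.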
# [7] = qHTS assay to identify small molecule antagonists of the retinoid acid receptor (RAR) signaling pathway - cell viability counter screen (AID 1159551); note: nearly all actives have a fitted effect of over 35% in size
# Summary of the method: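 In this counter screen, the RARE-luciferase line C3RL4 was exposed for 6 h at 37 C and 5% CO2 to compounds with retinol at 1 uM final. Cellular ATP, read by luminescence, served as the viability measure.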
# [8] = qHTS assay to identify small molecule agonists of the farnesoid-X-receptor (FXR) signaling pathway - cell viability counter screen (AID 743218); note: nearly all actives have a fitted effect of over 45% in size; note: potency is the fitted concentration of half-maximal effect
# Summary of the method: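 Quantitative HTS counter screen measuring ATP-based viability via CellTiter-Glo luminescence in HEK 293T cells carrying a UAS-driven beta-lactamase reporter, after 16 h compound exposure at 37 C.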
# [9] = target: Vitamin D3 receptor (Homo sapiens) (UniProt P11473); assay: qHTS assay to identify small molecule agonists of the vitamin D receptor (VDR) signaling pathway (AID 743222; calls by dose curve)
# Chain of Vitamin D3 receptor (Homo sapiens) (P11473 whole entry, looked up): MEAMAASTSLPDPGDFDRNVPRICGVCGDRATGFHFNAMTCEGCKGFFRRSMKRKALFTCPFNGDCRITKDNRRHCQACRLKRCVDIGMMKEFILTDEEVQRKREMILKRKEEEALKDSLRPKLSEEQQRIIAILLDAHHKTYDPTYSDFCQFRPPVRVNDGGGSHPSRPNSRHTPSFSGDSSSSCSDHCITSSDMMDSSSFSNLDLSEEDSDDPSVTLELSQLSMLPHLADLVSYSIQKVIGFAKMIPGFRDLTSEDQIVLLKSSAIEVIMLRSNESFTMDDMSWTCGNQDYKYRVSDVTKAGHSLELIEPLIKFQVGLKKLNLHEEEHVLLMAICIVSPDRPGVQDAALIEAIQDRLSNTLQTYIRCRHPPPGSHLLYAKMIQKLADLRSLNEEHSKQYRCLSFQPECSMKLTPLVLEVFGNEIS
# Summary of the method: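 Tox21 cell reporter format: VDR-bla line, 16 h compound exposure in 5% CO2 at 37C, then fluorescence intensity after 2 h with LiveBLAzer B/G FRET substrate.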
# [10] = qHTS assay to identify small molecule antagonists of the vitamin D receptor (VDR) signaling pathway - cell viability counter screen (AID 743225); note: nearly all actives have a fitted effect of over 50% in size; note: potency is the fitted concentration of half-maximal effect
# Summary of the method: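 Parallel cytotoxicity test: VDR-UAS-bla HEK 293T, 3 nM (final) 1-alpha,25-dihydroxyvitamin D3 with test compound, 16 h, 37C. Endpoint is CellTiter-Glo luminescence in the same wells.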
# [11] = target: Nuclear receptor ROR-gamma (Homo sapiens) (UniProt P51449); assay: qHTS assay to identify small molecule antagonists of the retinoid-related orphan receptor gamma (ROR-gamma) signaling pathway (AID 1159521; note: nearly all actives have a fitted effect of over 50% in size; note: potency is the fitted concentration of half-maximal effect;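 for activity change, negative = inhibition: CHO cells with doxycycline inducible ROR-gamma driving an RORE luciferase reporter; top concentration of the series differs between compounds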)
# Summary of the method: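 Decreased RORE-driven luciferase luminescence indicates antagonism. Tet-on RORγ CHO cells received compound, then 1 uM final doxycycline 2 h later; signal read after 16 h incubation.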
# [12] = qHTS assay to identify small molecule antagonists of the peroxisome proliferator-activated receptor delta (PPARd) signaling pathway - cell viability counter screen (AID 743213); note: nearly all actives have a fitted effect of over 50% in size; note: potency is the fitted concentration of half-maximal effect
# Summary of the method: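 PPARd-bla HEK293H cells (3000/well) got compound plus 300 nM L165041 agonist for 17 h at 37 C. Viability in the same wells came from CellTiter-Glo luminescence after 30 min at room temperature.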
# [13] = qHTS assay to identify small molecule agonists of the AP-1 signaling pathway - cell viability counter screen (AID 1159525; calls by dose curve; note: nearly all actives have a fitted effect of over 55% in size)
# Summary of the method: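 Each titration point was normalised to DMSO and tetra n-octyl ammonium bromide controls. The read was Cell Titer Glo luminescence after 30 min at RT, following 5 h compound exposure of ME-180 AP-1-bla cells at 37 °C.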
# [14] = qHTS assay to identify small molecule agonists of the AP-1 signaling pathway (AID 1159526; calls by dose curve)
# [15] = qHTS assay to identify small molecule agonists of the RXR signaling pathway - cell viability counter screen (AID 1159529); note: nearly all actives have a fitted effect of over 50% in size; note: potency is the fitted concentration of half-maximal effect; for activity change, negative = cytotoxicity: series mostly up to about 77 µM
# Summary of the method: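 In this parallel viability measure, GeneBLAzer RXR-alpha HEK 293T cells (2% charcoal-stripped FBS) were given a 5 hr preincubation, treated with compounds 16 hr at 37 C, and read by CellTiter-Glo luminescence.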
# [16] = target: Peroxisome proliferator-activated receptor delta (Homo sapiens) (UniProt Q03181); assay: qHTS assay to identify small molecule antagonists of the peroxisome proliferator-activated receptor delta (PPARd) signaling pathway (AID 743215; active = well fitted inhibition curve with a large enough effect in the signal ratio in the repeat runs, not every such curve was filed as active; the % refers to the signal ratio;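 note: cells stimulated with agonist L165041 at 300 nM final during compound exposure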; note: potency is the fitted concentration of half-maximal effect)
# Summary of the method: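 Here, a reporter line (HEK293H, beta-lactamase under a UAS) measures PPARd signaling. Compounds are tested against agonist L165041 at 300 nM final concentration over 17 h at 37 C, with fluorescence read after substrate.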
# [17] = target: Vitamin D3 receptor (Homo sapiens) (UniProt P11473); assay: qHTS assay to identify small molecule antagonists of the vitamin D receptor (VDR) signaling pathway (AID 743223; active = well fitted inhibition curve with a large enough effect in the signal ratio in the repeat runs, not every such curve was filed as active; the % refers to the signal ratio)
# Summary of the method: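 Reporter line VDR-bla; stimulus 1alpha,25-(OH)2 vitamin D3, 3 nM final; compound co-addition, 16 h 37C/5% CO2; LiveBLAzer B/G substrate 2 h RT; fluorescence intensity.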
# [18] = target: Retinoic acid receptor RXR-alpha (Homo sapiens) (UniProt P19793); assay: qHTS assay to identify small molecule agonists of the RXR signaling pathway (AID 1159527; calls by dose curve; note: nearly all actives have a fitted effect of over 35% in size)
# Chain of Retinoic acid receptor RXR-alpha (Homo sapiens) (P19793 whole entry, looked up): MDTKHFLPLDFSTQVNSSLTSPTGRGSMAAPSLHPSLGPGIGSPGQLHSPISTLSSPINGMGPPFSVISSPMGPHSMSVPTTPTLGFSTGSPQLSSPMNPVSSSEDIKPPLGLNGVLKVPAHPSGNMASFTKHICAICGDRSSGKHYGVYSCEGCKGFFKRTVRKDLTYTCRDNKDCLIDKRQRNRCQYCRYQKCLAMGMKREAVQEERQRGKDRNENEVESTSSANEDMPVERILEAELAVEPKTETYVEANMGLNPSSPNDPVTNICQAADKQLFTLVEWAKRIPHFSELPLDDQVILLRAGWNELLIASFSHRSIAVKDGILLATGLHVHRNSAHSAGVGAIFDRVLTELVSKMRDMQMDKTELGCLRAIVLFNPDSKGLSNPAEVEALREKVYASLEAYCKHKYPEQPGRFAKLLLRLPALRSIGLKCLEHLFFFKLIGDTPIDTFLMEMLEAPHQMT
# Summary of the method: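 16 hr incubation of compound-treated RXR-alpha-UAS-bla HEK 293T cells (2% charcoal-stripped FBS, 37 C) preceded a 2 hr room-temperature LiveBLAzer FRET substrate step and blue/green fluorescence measurement.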
# [19] = target: Bile acid receptor (Homo sapiens) (UniProt Q96RI1); assay: qHTS assay to identify small molecule antagonists of the farnesoid-X-receptor (FXR) signaling pathway (AID 743217; active = well fitted inhibition curve with a large enough effect in the signal ratio in the repeat runs, not every such curve was filed as active; the % refers to the signal ratio)
# Summary of the method: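 Test compounds are pin-transferred onto FXR-bla HEK 293T cells, then chenodeoxycholic acid is added at 50 uM final. After 16 h at 37 °C, LiveBLAzer B/G substrate is applied for 2 h at room temperature and fluorescence read.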
# [20] = qHTS assay to identify small molecule agonists of the endoplasmic reticulum stress response signaling pathway - cell viability counter screen (AID 1159517; calls by dose curve)
# Summary of the method: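 Cpd-treated ESRE-bla HeLa (5 hr, 37 C) → LiveBLAzer 2 hr RT → CellTiter-Glo 30 min RT → luminescence.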
smiles,measurement,setting,value
S=P(N1CC1)(N1CC1)N1CC1,outcome,[1],inactive
same,Potency,[2],inactive
same,Potency,[3],inactive
same,Potency,[4],41 µM (active)
same,Potency,[5],inactive
same,Potency,[6],inactive
same,Potency,[7],inactive
CCc1ccc(O)c(C(C)(C)C)c1,outcome,[1],inactive
same,Potency,[8],inactive
same,Potency,[3],inactive
same,Potency,[9],inactive
same,Potency,[10],38.9 µM (active)
same,Potency,[5],inactive
same,Potency,[6],inactive
same,Potency,[11],inactive
COC(=O)CC#N,Potency,[12],inactive
same,Potency,[8],inactive
same,Potency,[3],inactive
same,Potency,[4],inactive
same,Potency,[10],inactive
same,Potency,[5],inactive
same,Potency,[6],inactive
same,Potency,[13],inactive
same,Potency,[14],inactive
same,Potency,[15],inactive
same,Potency,[7],inactive
COC(=O)C1=C(C)NC(C)=C(C(=O)OCCCN2CCC(c3ccccc3)(c3ccccc3)CC2)C1c1cccc([N+](=O)[O-])c1 (stereo unspecified),Potency,[12],11.9 µM (active)
same,Potency,[8],11.9 µM (active)
same,Potency,[3],26.6 µM (active)
same,Potency,[4],26.6 µM (active)
same,Potency,[10],23.9 µM (active)
same,Potency,[5],inactive
same,Potency,[11],23.7 µM (active)
same,Potency,[13],inactive
CN(C)CCOC(c1ccccc1)c1ccccc1 (tested in a mixture with another compound),Potency,[5],inactive
same,Potency,[6],inactive
same,Potency,[13],inactive
same,Potency,[7],inactive
Nc1ncnc2c1ncn2[C@@H]1O[C@H](COP(=O)(O)O)[C@@H](O)[C@H]1O,outcome,[1],inactive
same,Potency,[12],11.9 µM (active)
same,Potency,[16],inactive
same,Potency,[3],13.3 µM (active)
same,Potency,[9],inactive
same,Potency,[17],inactive
same,Potency,[4],10.6 µM (active)
same,Potency,[10],10.7 µM (active)
same,Potency,[5],inactive
same,Potency,[6],inactive
same,Potency,[11],inactive
same,Potency,[13],inactive
same,Potency,[18],inactive
O=C1OC(=O)c2cccc3cccc1c23,outcome,[1],inactive
same,Potency,[16],inactive
same,Potency,[8],inactive
same,Potency,[3],inactive
same,Potency,[4],inactive
same,Potency,[10],inactive
same,Potency,[5],inactive
same,Potency,[6],inactive
same,Potency,[11],inactive
same,Potency,[13],inactive
same,Potency,[18],inactive
same,Potency,[15],inactive
C=CC(=O)OCC(O)COc1ccccc1 (stereo unspecified),outcome,[1],inactive
same,Potency,[8],34.7 µM (active)
same,Potency,[3],inactive
same,Potency,[5],inactive
same,Potency,[15],inactive
NCCCCCCNCCCCCCN,outcome,[1],inactive
same,Potency,[12],inactive
same,Potency,[16],inactive
same,Potency,[19],inactive
same,Potency,[8],inactive
same,Potency,[2],inactive
same,Potency,[3],inactive
same,Potency,[9],inactive
same,Potency,[17],inactive
same,Potency,[4],inactive
same,Potency,[10],inactive
same,Potency,[20],inactive
same,Potency,[6],inactive
same,Potency,[11],inactive
same,Potency,[13],inactive
same,Potency,[14],inactive
same,Potency,[18],inactive
same,Potency,[15],inactive
CCOC(=O)COc1ccc(C)cc1,Potency,[12],inactive
same,Potency,[19],inactive
same,Potency,[8],inactive
same,Potency,[2],inactive
same,Potency,[3],inactive
same,Potency,[17],inactive
same,Potency,[4],inactive
same,Potency,[10],inactive
same,Potency,[5],inactive
same,Potency,[6],inactive
same,Potency,[13],inactive
same,Potency,[14],inactive
same,Potency,[18],inactive
same,Potency,[15],inactive
same,Potency,[7],inactive
C[C@@H]1CC[C@H]2C(C)(C)[C@H]3C[C@@]12CC[C@@]3(C)O,outcome,[1],inactive
same,Potency,[12],inactive
same,Potency,[16],inactive
same,Potency,[19],inactive
same,Potency,[2],inactive
same,Potency,[3],inactive
same,Potency,[10],inactive
same,Potency,[5],inactive
same,Potency,[13],inactive
same,Potency,[7],inactive
CC(COC(=O)c1ccccc1)OC(=O)c1ccccc1 (stereo unspecified),Potency,[12],inactive
same,Potency,[3],inactive
same,Potency,[17],inactive
same,Potency,[4],inactive
same,Potency,[10],inactive
same,Potency,[20],inactive
same,Potency,[6],inactive
same,Potency,[11],inactive
same,Potency,[13],inactive
same,Potency,[14],inactive
same,Potency,[18],inactive
same,Potency,[15],inactive
same,Potency,[7],inactive
O[C@@H](c1cc(C(F)(F)F)nc2c(C(F)(F)F)cccc12)[C@H]1CCCCN1,Potency,[12],8.41 µM (active)
same,Potency,[16],13.3 µM (active)
same,Potency,[8],13.3 µM (active)
same,Potency,[2],inactive
same,Potency,[3],26.6 µM (active)
same,Potency,[4],21.1 µM (active)
same,Potency,[10],19 µM (active)
same,Potency,[5],inactive
same,Potency,[13],inactive
same,Potency,[15],15.1 µM (active)
COc1cc(C(C)C)c2c(c1)S(=O)(=O)N(COc1cc(=O)n3cccc(OCCN4CCCCC4)c3n1)C2=O,Potency,[19],inactive
same,Potency,[8],inactive
same,Potency,[3],inactive
same,Potency,[4],inactive
same,Potency,[10],inactive
same,Potency,[20],inactive
same,"activity, negative = cytotoxicity",[6],-0.0922% [at 19 µM]
same,"activity change, negative = inhibition",[11],-4.73% [at 19 µM]
same,"viability change, negative = cytotoxic",[13],-17.4% [at 15.8 µM]
same,activation,[14],7.65% [at 15.8 µM]
same,"activity change, negative = cytotoxicity",[15],-5.15% [at 15.8 µM]
same,"activity change, negative = cytotoxicity",[7],5.72% [at 19 µM]

# — PubChem BioAssay (Tox21)
